Test results reported in PubChem BioAssay (Tox21).
Results filed as inconclusive are left out. The source made the active and inactive calls. Unless noted, calls follow the shape of the full dose curve.

What was measured:
[1] = Nuclear factor erythroid 2-related factor 2/antioxidant responsive element (Nrf2/ARE) small molecule agonists: qHTS cell viability counter screen in human keratinocytes (AID 1919968; active = well fitted cell-killing curve with a large enough effect in the repeat runs; also: nearly all actives have a fitted effect of over 55% in size; also: potency is read from the fitted curve at half-maximal effect)
Method in brief: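 CellTiter-Fluor fluorescence, read 1 h after reagent, gave viability in the same wells as the ARE-luciferase assay. KeratinoSens cells (1,500/well) had 23 h compound exposure at 37 C/5% CO2 following 5 h plating.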

[2] = Nuclear factor erythroid 2-related factor 2/antioxidant responsive element (Nrf2/ARE) small molecule agonists: luciferase reporter gene qHTS assay in human keratinocytes (AID 1919969); also: nearly all actives have a fitted effect of over 35% in size; also: potency is read from the fitted curve at half-maximal effect
[3] = biological target: Gonadotropin-releasing hormone receptor (Homo sapiens) (UniProt P30968); assay: Human gonadotropin-releasing hormone receptor (GnRHR) small molecule agonists, calcium flux assay in GnRHR-HEK293 cells (AID 1920063); also: nearly all actives have a fitted effect of over 35% in size
Method in brief: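 Agonist mode: compounds at 15 concentrations, in triplicate, went onto calcium dye-loaded GnRHR-HEK293 cells. Intracellular calcium was then followed as 480/540 nm fluorescence at 1 s intervals over 3 min.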

[4] = G protein-coupled receptor (GPCR) small molecule agonists, calcium flux assay: HEK293 wild type cell line counter screen (AID 1920065)
Method in brief: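 Calcium flux counter screen: compound added in agonist mode at 15 concentrations in triplicate to dye-loaded parental HEK293 cells. Fluorescence (480/540) read kinetically for 3 min; ATP served as positive control.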

[5] = p53 small molecule agonists, cell-based qHTS assay with rat liver microsomes (AID 1963578)
Method in brief: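 p53RE-bla cells, 4,000/well, pre-incubated 5 h, then given compounds plus rat liver microsomes (0.5 mg/mL final) and NADPH (0.5 mg/mL final). Incubation 16 h at 37 C; beta-lactamase reporter read by LiveBLAzer fluorescence after 2 h at room temperature.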

[6] = p53 small molecule agonists, cell-based qHTS assay with human liver microsomes: qHTS cell viability counter screen (AID 1963579); also: nearly all actives have a fitted effect of over 45% in size
Method in brief: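 p53RE-bla cells, 4,000/well, dosed 5 hours after plating, with human liver microsomes (0.5 mg/mL final) plus NADPH (0.5 mg/mL final), 16 hours at 37 C. Viability read as CellTiter-Glo luminescence after 30 min at room temperature.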

[7] = p53 small molecule agonists, cell-based qHTS assay: qHTS cell viability counter screen (AID 1963581); also: nearly all actives have a fitted effect of over 45% in size; also: potency is read from the fitted curve at half-maximal effect
Method in brief: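 Counter screen read by CellTiter-Glo luminescence (ATP content, 30 min at room temperature), run in the same wells as the beta-lactamase reporter read. HCT-116 p53RE-bla cells saw compounds for 16 h at 37 C.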

[8] = p53 small molecule agonists, cell-based qHTS assay (AID 1963582; active = well fitted activation curve with a large enough effect in the signal ratio in the repeat runs, not every such curve was filed as active; the % refers to the signal ratio)
Method in brief: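 Read-out is beta-lactamase FRET fluorescence after 2 h at room temperature with LiveBLAzer B/G substrate. p53 response element-bla cells were treated 16 h at 37 C with compounds in DMSO, added 5 h after seeding.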

[9] = biological target: 5-hydroxytryptamine receptor 2A (Homo sapiens) (UniProt P28223); assay: 5-hydroxytryptamine receptor 2A (HTR2A) small molecule antagonists, cell-based qHTS assay (AID 1963586); also: nearly all actives have a fitted effect of over 45% in size
Method in brief: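 CHO cells stably expressing human HTR2A were plated for 18 h at 37 C, then loaded with calcium dye for 1 h. Compounds were preincubated 5 min at room temperature before DOI (4 nM solution) was added. Kinetic fluorescence was read for 3 min.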

[10] = biological target: 5-hydroxytryptamine receptor 2A (Homo sapiens) (UniProt P28223); assay: 5-hydroxytryptamine receptor 2A (HTR2A) small molecule agonists, cell-based qHTS assay (AID 1963587); also: nearly all actives have a fitted effect of over 30% in size
Method in brief: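 Kinetic calcium-flux fluorescence (2 min, 1 sec intervals) after compound addition in agonist mode. HTR2A-CHO cells were cultured 18 h, then dye-loaded 1 h at 37 C.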

[11] = biological target: Muscarinic acetylcholine receptor M1 (Homo sapiens) (UniProt P11229); assay: Cholinergic receptor muscarinic 1 (CHRM1) small molecule antagonists, cell-based qHTS assay (AID 1963588); also: nearly all actives have a fitted effect of over 40% in size; also: potency is read from the fitted curve at half-maximal effect
Method in brief: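 Compounds were tested at 15 concentrations in three independent runs. Dye-loaded CHRM1-CHO cells were exposed 5 min at room temperature before stimulation by acetylcholine added at 50nM. Intracellular calcium was read kinetically on FDSS for 3 min.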

[12] = biological target: Muscarinic acetylcholine receptor M1 (Homo sapiens) (UniProt P11229); assay: Cholinergic receptor muscarinic 1 (CHRM1) small molecule agonists, cell-based qHTS assay (AID 1963589); also: nearly all actives have a fitted effect of over 35% in size
Method in brief: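 Agonist-mode calcium-flux screen: compounds at 15 concentrations, three independent runs, were pin-transferred onto dye-loaded human CHRM1-CHO cells. Fluorescence was then recorded kinetically every second over minutes.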

[13] = cAMP Responsive Elements (CRE) small molecule antagonists, cell-based qHTS assay (AID 1963591; active = well fitted inhibition curve with a large enough effect in the signal ratio in the repeat runs, not every such curve was filed as active; the % refers to the signal ratio)
Method in brief: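 Antagonist mode: compounds are added alongside the adenylyl cyclase activator NKH477 (0.25 uM final) to CRE-bla HEK293T cells for 3 h. LiveBLAzer FRET substrate, 2 h at room temperature, reports bla expression.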

[14] = biological target: Beta-2 adrenergic receptor (Homo sapiens) (UniProt P07550); assay: Adrenergic beta2 receptor (ADRB2) small molecule antagonists, cell-based qHTS assay (AID 1963592); also: series mostly up to about 92 µM; nearly all actives have a fitted effect of over 50% in size
Method in brief: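 Assay format: CHO-ADRB2 cells, 18-20hr seeding at 37C/5% CO2, then compound plus 1nM isoproterenol agonist mix for 0.5hr RT. Homogeneous time-resolved fluorescence cAMP detection after 1hr, expressed as 665/615 nm ratio.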

[15] = biological target: Beta-2 adrenergic receptor (Homo sapiens) (UniProt P07550); assay: Adrenergic beta2 receptor (ADRB2) small molecule agonists, cell-based qHTS assay (AID 1963593);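 also: CHO cells stably overexpressing human ADRB2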
Method in brief: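 CHO cells stably over-expressing ADRB2 were plated overnight at 37C, then dosed with compounds plus a stimulation mix containing 100uM IBMX and 25uM Ro-20-1724 for 0.5hr at room temperature. cAMP was measured by HTRF competition, 1hr.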

[16] = biological target: D(2) dopamine receptor (Homo sapiens) (UniProt P14416); assay: Dopamine D2 receptor (DRD2) small molecule agonists, cell-based qHTS assay (AID 1963594); also: nearly all actives have a fitted effect of over 35% in size
Method in brief: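 cAMP accumulation in DRD2-HEK293 cells measured by HTRF after 1 h detection; compounds added 10 min before NKH477 (200nM […]) forskolin-analogue stimulation, 30 min at room temperature, with Ro20-1724 present at 0.1 mM final.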

[17] = biological target: D(2) dopamine receptor (Homo sapiens) (UniProt P14416); assay: Dopamine D2 receptor (DRD2) small molecule antagonists, cell-based qHTS assay (AID 1963595; active = well fitted inhibition curve with a large enough effect in the signal ratio in the repeat runs, with a control signal flat; the % refers to the signal ratio)
Method in brief: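 HEK293 cells stably expressing DRD2, preincubated with 0.1 mM Ro20-1724 and compounds 10 min, were stimulated with 200 nM NKH477 plus 12 nM quinpirole for 30 min at room temperature; cAMP measured by HTRF (665/620 nm).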

[18] = p53 small molecule agonists, cell-based qHTS assay with human liver microsomes (AID 1963577)
Method in brief: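 p53RE-bla cells, 4,000/well, compound added after 5 h, with human liver microsomes 0.5 mg/mL and NADPH 0.5 mg/mL final; 16 h at 37 C, then LiveBLAzer 2 h RT, fluorescence.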

[19] = p53 small molecule agonists, cell-based qHTS assay with rat liver microsomes: qHTS cell viability counter screen (AID 1963580); also: nearly all actives have a fitted effect of over 45% in size
Method in brief: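 Rat liver microsome (0.5 mg/mL final) and NADPH (0.5 mg/mL final) co-incubation with compounds for 16 h at 37 C on HCT-116 p53RE-bla cells; cytotoxicity taken from intracellular ATP luminescence.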

[20] = cAMP Responsive Elements (CRE) small molecule agonists, cell-based qHTS assay (AID 1963590)
Method in brief: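 Agonist mode: compound added to CRE-bla HEK 293T cells (2,000/well, 18 h after plating) for 3 h at 37 C/5% CO2. Reporter activity detected via FRET beta-lactamase substrate, 2 h room-temperature loading.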
% is scaled to controls: 0 for no effect and ±100 for the full control effect.

Chain of Gonadotropin-releasing hormone receptor (Homo sapiens) (P30968 whole entry, looked up): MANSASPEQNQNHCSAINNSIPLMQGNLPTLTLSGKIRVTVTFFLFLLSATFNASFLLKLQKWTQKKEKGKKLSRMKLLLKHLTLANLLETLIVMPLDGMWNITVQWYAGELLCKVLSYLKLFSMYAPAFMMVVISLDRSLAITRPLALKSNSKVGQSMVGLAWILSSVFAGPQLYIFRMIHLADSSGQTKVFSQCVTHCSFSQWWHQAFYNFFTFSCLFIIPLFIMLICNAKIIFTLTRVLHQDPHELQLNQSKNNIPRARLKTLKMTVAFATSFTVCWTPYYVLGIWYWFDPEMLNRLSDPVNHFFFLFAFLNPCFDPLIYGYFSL
Chain of Muscarinic acetylcholine receptor M1 (Homo sapiens) (P11229 whole entry, looked up): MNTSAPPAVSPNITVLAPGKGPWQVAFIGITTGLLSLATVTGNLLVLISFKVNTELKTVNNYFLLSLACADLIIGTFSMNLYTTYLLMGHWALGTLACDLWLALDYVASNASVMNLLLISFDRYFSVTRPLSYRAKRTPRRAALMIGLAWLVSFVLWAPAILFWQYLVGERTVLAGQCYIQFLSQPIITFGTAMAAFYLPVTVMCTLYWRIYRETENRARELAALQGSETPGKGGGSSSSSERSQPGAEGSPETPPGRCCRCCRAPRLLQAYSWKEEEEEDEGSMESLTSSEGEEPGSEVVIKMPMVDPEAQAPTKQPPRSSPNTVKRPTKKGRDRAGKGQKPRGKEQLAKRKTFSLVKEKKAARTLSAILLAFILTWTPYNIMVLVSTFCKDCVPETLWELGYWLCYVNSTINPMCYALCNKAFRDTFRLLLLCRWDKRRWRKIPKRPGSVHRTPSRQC
Chain of Beta-2 adrenergic receptor (Homo sapiens) (P07550 whole entry, looked up): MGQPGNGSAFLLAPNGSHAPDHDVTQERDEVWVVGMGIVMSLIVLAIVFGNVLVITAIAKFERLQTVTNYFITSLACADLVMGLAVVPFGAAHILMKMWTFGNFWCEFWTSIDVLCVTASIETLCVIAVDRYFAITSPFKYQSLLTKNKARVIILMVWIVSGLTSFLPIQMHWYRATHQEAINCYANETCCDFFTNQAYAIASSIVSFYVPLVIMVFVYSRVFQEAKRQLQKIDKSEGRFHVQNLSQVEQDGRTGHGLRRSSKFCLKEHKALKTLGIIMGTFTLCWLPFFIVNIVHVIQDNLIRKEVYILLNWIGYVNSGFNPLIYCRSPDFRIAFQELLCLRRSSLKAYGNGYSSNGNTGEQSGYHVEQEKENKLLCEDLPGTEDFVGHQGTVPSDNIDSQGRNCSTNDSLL
Chain of 5-hydroxytryptamine receptor 2A (Homo sapiens) (P28223 whole entry, looked up): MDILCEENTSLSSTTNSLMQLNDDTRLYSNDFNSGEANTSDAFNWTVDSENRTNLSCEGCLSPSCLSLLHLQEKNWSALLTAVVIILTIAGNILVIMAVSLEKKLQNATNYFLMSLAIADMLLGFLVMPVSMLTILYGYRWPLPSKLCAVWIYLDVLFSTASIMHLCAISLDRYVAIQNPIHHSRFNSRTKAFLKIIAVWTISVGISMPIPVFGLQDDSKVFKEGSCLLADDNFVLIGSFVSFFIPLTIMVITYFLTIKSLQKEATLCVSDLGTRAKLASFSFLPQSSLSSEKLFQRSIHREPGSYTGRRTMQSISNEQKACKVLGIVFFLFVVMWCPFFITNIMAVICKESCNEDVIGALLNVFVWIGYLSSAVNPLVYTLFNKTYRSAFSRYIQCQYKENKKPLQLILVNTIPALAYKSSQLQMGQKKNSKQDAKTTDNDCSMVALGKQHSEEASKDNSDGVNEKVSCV
Chain of D(2) dopamine receptor (Homo sapiens) (P14416 whole entry, looked up): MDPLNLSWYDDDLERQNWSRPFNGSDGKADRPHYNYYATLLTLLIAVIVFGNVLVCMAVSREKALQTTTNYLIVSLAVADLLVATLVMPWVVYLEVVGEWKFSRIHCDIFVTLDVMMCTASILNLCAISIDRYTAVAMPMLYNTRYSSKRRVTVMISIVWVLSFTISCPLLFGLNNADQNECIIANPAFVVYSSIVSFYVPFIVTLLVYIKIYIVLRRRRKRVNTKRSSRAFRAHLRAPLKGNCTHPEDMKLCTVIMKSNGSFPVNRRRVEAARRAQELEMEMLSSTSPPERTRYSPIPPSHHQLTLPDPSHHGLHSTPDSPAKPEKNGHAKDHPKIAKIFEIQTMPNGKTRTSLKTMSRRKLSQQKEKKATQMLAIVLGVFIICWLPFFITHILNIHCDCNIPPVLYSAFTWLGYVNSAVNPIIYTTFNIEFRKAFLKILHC

Cc1cc(O)c2c(c1)C(=O)c1cccc(O)c1C2=O
active: Potency [2] 8.43 µM
inactive: Potency [1] | Potency [3] | outcome [4] | Potency [5] | Potency [6] | Potency [7] | Potency [8] | Potency [9] | Potency [10] | Potency [11] | Potency [12] | Potency [13] | Potency [14] | Potency [15] | Potency [16] | Potency [17]

CC1=C(C(=O)OC(C)C)C(c2cccc([N+](=O)[O-])c2)C(C(=O)OC2CN(C(c3ccccc3)c3ccccc3)C2)=C(N)N1 (stereo not drawn)
active: Potency [1] 8.41 µM | Potency [7] 11.2 µM
inactive: Potency [2] | Potency [3] | Potency [18] | Potency [5] | Potency [6] | Potency [9] | Potency [10] | Potency [12] | Potency [14] | Potency [15] | Potency [16]

Cc1cc(O)c(C)c(C)c1O
inactive: Potency [1] | Potency [2] | outcome [4] | Potency [18] | Potency [5] | Potency [6] | Potency [19] | Potency [7] | Potency [8] | Potency [9] | Potency [10] | Potency [12] | Potency [20] | Potency [13] | Potency [16]

CCC(C)(C)C(=O)O
inactive: Potency [1] | Potency [2] | Potency [3] | Potency [18] | Potency [5] | Potency [6] | Potency [7] | Potency [8] | Potency [9] | Potency [10] | Potency [11] | Potency [12] | Potency [20] | Potency [13] | Potency [14] | Potency [16] | Potency [17]

OCCN1CN(CCO)CN(CCO)C1
inactive: Potency [1] | Potency [2] | outcome [4] | Potency [18] | Potency [5] | Potency [6] | Potency [19] | Potency [7] | Potency [8] | Potency [9] | Potency [10] | Potency [11] | Potency [12] | Potency [20] | Potency [14] | Potency [17]

Cc1ccc(OC(=O)c2ccccc2O)cc1
inactive: Potency [1] | Potency [2] | outcome [4] | Potency [18] | Potency [5] | Potency [6] | Potency [19] | Potency [7] | Potency [8] | Potency [9] | Potency [10] | Potency [11] | Potency [12] | Potency [14] | Potency [15] | Potency [16] | Potency [17]

C=CCOc1c(Br)cc(Br)cc1Br
inactive: Potency [1] | Potency [2] | Potency [3] | Potency [18] | Potency [5] | Potency [6] | Potency [19] | Potency [7] | Potency [8] | Potency [9] | Potency [10] | Potency [11] | Potency [12] | Potency [20] | Potency [13] | Potency [14] | Potency [16] | Potency [17]

N#C/C(=C1\SCC(c2ccccc2Cl)S1)n1ccnc1 (stereo not drawn)
inactive: Potency [1] | Potency [2] | outcome [4] | Potency [18] | Potency [5] | Potency [6] | Potency [19] | Potency [7] | Potency [8] | Potency [9] | Potency [10] | Potency [12] | Potency [20] | Potency [13] | Potency [14] | Potency [17]

COCCO
inactive: Potency [1] | Potency [2] | Potency [3] | outcome [4] | Potency [19] | Potency [8] | Potency [9] | Potency [10] | Potency [11] | Potency [20] | Potency [13] | Potency [14] | Potency [15] | Potency [16] | Potency [17]

CC(C)COC(=O)COc1cc(Cl)c(Cl)cc1Cl
inactive: Potency [1] | Potency [2] | outcome [4] | Potency [18] | Potency [5] | Potency [6] | Potency [19] | Potency [7] | Potency [8] | Potency [9] | Potency [10] | Potency [11] | Potency [12] | Potency [13] | Potency [14] | Potency [16] | Potency [17]

CCCCNc1ccc(NCCCC)c2c1C(=O)c1ccccc1C2=O
inactive: activity change, negative = cytotoxicity [1] -4.75% [at 19 µM] | activity, positive = activation [2] 14.7% [at 19 µM] | activity change [3] -0.141% [at 11.8 µM, stronger effect = higher value] | activation [4] 0.174% [at 11.8 µM] | activation [18] 5.72% [at 13.5 µM] | activity change, negative = cytotoxicity [6] -5.72% [at 13.5 µM] | activity change, negative = cytotoxicity [7] -1.83% [at 13.5 µM] | activation [8] 7.46% [at 13.5 µM] | activity, negative = inhibition [9] -10.8% [at 12.7 µM] | activation [10] -0.354% [at 15.9 µM] | activity, negative = inhibition [11] 4.22% [at 12.6 µM] | activation [12] -0.373% [at 15.8 µM] | activation [20] -1.16% [at 19 µM] | activity change, negative = inhibition [13] -1.01% [at 18.9 µM] | activity change, negative = inhibition [14] 1.56% [at 19 µM] | activation [16] 6.31% [at 19 µM] | activity change, negative = inhibition [17] -5.82% [at 18.9 µM]

COC(=O)C1=C(C)NC(C)=C(C(=O)OC(C)(C)CN(C)CCC(c2ccccc2)c2ccccc2)C1c1cccc([N+](=O)[O-])c1 (stereo not drawn)
inactive: Potency [1] | Potency [2] | outcome [4] | Potency [18] | Potency [5] | Potency [6] | Potency [19] | Potency [7] | Potency [8] | Potency [9] | Potency [10] | Potency [12] | Potency [13] | Potency [14] | Potency [16] | Potency [17]
active: Potency [11] 6.5 µM

CCOC(=O)OCC/C(SC(=O)OCC)=C(\C)N(C=O)Cc1cnc(C)nc1N
inactive: Potency [1] | Potency [2] | Potency [3] | outcome [4] | Potency [5] | Potency [6] | Potency [19] | Potency [7] | Potency [8] | Potency [9] | Potency [11] | Potency [12] | Potency [20] | Potency [13] | Potency [14] | Potency [15] | Potency [16]

CCC(=O)Oc1ccc2c(c1)CC[C@@H]1[C@@H]2CC[C@@]2(C)[C@H]1C[C@@H](OC(=O)CC)[C@@H]2OC(=O)CC
inactive: Potency [1] | Potency [2] | outcome [4] | Potency [18] | Potency [5] | Potency [6] | Potency [19] | Potency [7] | Potency [8] | Potency [9] | Potency [10] | Potency [11] | Potency [12] | Potency [14] | Potency [16] | Potency [17]
